This is an account of results in PubChem BioAssay (EPA / NIEHS).

Test [1] concerns the target THRB (gene 7068) (UniProt P10828). Briefly: TOX21_TRB_COA_Agonist_Followup_ratio: Tox21 Thyroid Hormone Receptor beta Agonism through Coactivator Recruitment Follow-Up Assay, Ratio (AID 2283963; active = hit-call score of the fitted dose curve at least 0.9, where 1 is the maximum; inactive = score below 0.9). The gist of the method:
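Agonism is measured as coactivator recruitment in a purified-protein TR-FRET format, using GST-TRβ LBD at 5.0 nM, fluorescein-SRC-2 peptide at 200 nM and Tb-labeled anti-GST antibody at 2 nM. Values are 520:495 nm ratios relative to DMSO (0%) and T3 (100%).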

Test [2] has as its target Retinoic acid receptor RXR-alpha (Homo sapiens) (UniProt P19793). Briefly: TOX21_TR_RXR_BLA_Agonist_Followup_ratio: Tox21 Thyroid Hormone Receptor beta Retinoid X Receptor alpha (RXRa) Agonism Beta-lactamase (BLA) Follow-Up Assay, Ratio (AID 2283968). The gist of the method:
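Agonist mode: compounds given to RXRa-bla HEK293T cells at 11 concentrations, triplicate, 16 h at 37C/5% CO2. Readout is the 460:530 nm blue/green ratio after 2 h substrate loading at room temperature; DMSO baseline, 9-cis retinoic acid control.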

Test [3] can be described thus: TOX21_TR_RXR_BLA_Agonist_Followup_viability: Viability Assessment in the Tox21 Thyroid Hormone Receptor beta Retinoid X Receptor alpha (RXRa) Agonism Beta-lactamase (BLA) Follow-Up Assay (AID 2283970). The text has this:
GeneBLAzer RXRa-UAS-bla HEK293T assay (RXRa-bla) (ThermoFisherScientific Catalog No. K1697) was run in qHTS 1536 well format as a secondary assay for specificity of response in the TOX21_TR_GH3_LUC_Agonist assay.TOX21_TR_RXR_BLA_Agonist_Followup_viability is a component of the TOX21_TR_RXR_BLA_Agonist_Followup assay. This component measures cell viability using the CellTiter-Glo Luciferase-coupled ATP quantitation.The assay component endpoint TOX21_TR_RXR_BLA_Agonist_Followup_viability was analyzed with bidirectional fitting relation to DMSO as the negative control and baseline of activity. Using a type of viability reporter, loss-of-signal activity can be used to understand changes in viability. To generalize the intended target to other relatable targets, this assay endpoint is annotated to cell cycle, where the subfamily is cytotoxicity.
Cell Media Required: Growth (90% DMEM/F-12, 10% Fetal Bovine Calf Serum, 100U/ml Penicillin, 100 ug/ml Streptomycin), Assay (10ng/mL sodium selenite, 10 ug/mL humanapo-transferrin, 10 uM ethanolamine, 10 ug/mL insulin, 500 ug/mL bovine serum albumin (BSA))Assay Protocol: RXRa-bla cells were seeded at 2,500/well in 6 uL of the assay medium containing phenol red-free DMEM with 2% charcoal-stripped FBS in 1,536-well black-wall/clear-bottom plates (Greiner Bio-One North America) usinga Multidrop Combi dispenser. […] The assay plates were incubated at 37C/5% CO2 for 16h. One microliter of LiveBLAzer FRET-B/GCCF4-AM substrate (Life Technologies) was added to each well using an FRD. After 2-h incubation at room temperature, the fluorescence intensity was measured using an Envision plate reader (Perkin Elmer). Data were expressed as the ratio of 460:530 nm.

In test [4] the target is THRB (gene 7068) (UniProt P10828). Briefly: TOX21_TRB_BLA_Agonist_Followup_ratio: Tox21 Thyroid Hormone Receptor beta Agonism Beta-lactamase (BLA) Follow-Up Assay, Ratio (AID 2283954). The gist of the method:
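Agonist mode: compounds (11-point, triplicate) incubated 18 h with HEK293T cells carrying GAL4-DBD/human TRβ-LBD and UAS-β-lactamase. Blue/green (460/530 nm) FRET ratio read after 2 h CCF4-AM loading; CellTiter-Glo viability run in the same plates.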

Test [5] in a line: TOX21_TRB_BLA_Agonist_Followup_viability: Viability Assessment in the Tox21 Thyroid Hormone Receptor beta Agonism Beta-lactamase (BLA) Follow-Up Assay (AID 2283956). The essentials: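 Viability was read as CellTiter-Glo luminescence in the same wells as the TRb-bla agonist read-out. HEK293T GAL4-TRb LBD cells were treated for 18 h (37C, 5% CO2) at 11 concentrations in triplicate. Fits were bidirectional versus DMSO baseline.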

The nature of test [6]: CCTE_Harrill_HTTr_Viability_DMEM_6hr: (Pilot) CCTE's 6-hour Cell Viability Assessment for the High-Throughput Transcriptomics (HTTr) Platform, in MCF-7 cells cultured in DMEM + 10% fetal bovine serum, Harrill Lab (AID 2283973; active = hit-call score of the fitted dose curve at least 0.9, where 1 is the maximum; inactive = score below 0.9). The gist of the method:
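Propidium iodide uptake imaged by high-content analysis after six hours of chemical treatment in an eight-concentration series. Cells: MCF-7 grown in DMEM with 10% fetal bovine serum; DMSO as baseline.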

Test [7] can be described thus: CCTE_Harrill_HTTr_Viability_DMEM_12hr: (Pilot) CCTE's 12-hour Cell Viability Assessment for the High-Throughput Transcriptomics (HTTr) Platform, in MCF-7 cells cultured in DMEM + 10% fetal bovine serum, Harrill Lab (AID 2283974; active = hit-call score of the fitted dose curve at least 0.9, where 1 is the maximum; inactive = score below 0.9). The gist of the method:
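Propidium iodide dye exclusion imaged by high-content microscopy after 12 h chemical exposure (eight concentrations) of MCF-7 cells grown in DMEM plus 10% FBS; values fitted in both directions relative to DMSO.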

Test [8] can be described thus: CCTE_Harrill_HTTr_Viability_DMEM_24hr: (Pilot) CCTE's 24-hour Cell Viability Assessment for the High-Throughput Transcriptomics (HTTr) Platform, in MCF-7 cells cultured in DMEM + 10% fetal bovine serum, Harrill Lab (AID 2283975; active = hit-call score of the fitted dose curve at least 0.9, where 1 is the maximum; inactive = score below 0.9). The essentials: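 Pilot study: propidium iodide dye exclusion, imaged by high content microscopy, after 24 h compound exposure (eight concentrations) in MCF-7 cultured in DMEM + 10% fetal bovine serum; DMSO served as negative control and baseline.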

Test [9] can be described thus: CCTE_Harrill_HTTr_Viability_PRF_DMEM_6hr: (Pilot) CCTE's 6-hour Cell Viability Assessment for the High-Throughput Transcriptomics (HTTr) Platform, in MCF-7 cells cultured phenol red-free DMEM + 10% charcoal-stripped fetal bovine serum, Harrill Lab (AID 2283976; active = hit-call score of the fitted dose curve at least 0.9, where 1 is the maximum; inactive = score below 0.9). The essentials: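 Membrane integrity by high-content imaging of propidium iodide uptake, six hours after dosing with eight concentrations. Cells: MCF-7 grown in phenol red-free DMEM plus 10% charcoal-stripped serum; DMSO serves as baseline for bidirectional fits.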

Test [10] in a line: CCTE_Harrill_HTTr_Viability_PRF_DMEM_12hr: (Pilot) CCTE's 12-hour Cell Viability Assessment for the High-Throughput Transcriptomics (HTTr) Platform, in MCF-7 cells cultured in phenol red-free DMEM + 10% charcoal-stripped fetal bovine serum, Harrill Lab (AID 2283977; active = hit-call score of the fitted dose curve at least 0.9, where 1 is the maximum; inactive = score below 0.9). The essentials:
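Membrane integrity was scored via propidium iodide dye exclusion imaging, fitted in both directions relative to DMSO. Compounds ran as eight-point dilutions for 12 hours on MCF-7 grown in phenol red-free DMEM plus 10% charcoal-stripped serum.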

Results filed as inconclusive are left out. Active and inactive are the calls of the source. The calls were made as follows, unless noted: active = hit-call score of the fitted dose curve at least 0.9, where 1 is the maximum; inconclusive = response in the unintended direction; inactive = score below 0.9.

Retinoic acid receptor RXR-alpha (Homo sapiens), sequence (P19793 whole entry, looked up): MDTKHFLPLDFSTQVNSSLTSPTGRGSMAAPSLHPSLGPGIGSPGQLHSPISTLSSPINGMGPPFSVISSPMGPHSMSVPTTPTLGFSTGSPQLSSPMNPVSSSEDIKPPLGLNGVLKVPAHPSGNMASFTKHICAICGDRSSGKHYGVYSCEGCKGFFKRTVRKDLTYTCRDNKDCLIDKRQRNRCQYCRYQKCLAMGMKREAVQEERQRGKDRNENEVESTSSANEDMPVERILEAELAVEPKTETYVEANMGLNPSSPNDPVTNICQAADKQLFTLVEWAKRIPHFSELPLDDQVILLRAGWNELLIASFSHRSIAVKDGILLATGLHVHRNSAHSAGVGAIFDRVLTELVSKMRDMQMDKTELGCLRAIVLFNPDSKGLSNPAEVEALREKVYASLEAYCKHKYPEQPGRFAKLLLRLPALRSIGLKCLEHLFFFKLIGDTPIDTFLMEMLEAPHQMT
THRB (gene 7068), sequence (P10828 whole entry, looked up, the tested form may be a part): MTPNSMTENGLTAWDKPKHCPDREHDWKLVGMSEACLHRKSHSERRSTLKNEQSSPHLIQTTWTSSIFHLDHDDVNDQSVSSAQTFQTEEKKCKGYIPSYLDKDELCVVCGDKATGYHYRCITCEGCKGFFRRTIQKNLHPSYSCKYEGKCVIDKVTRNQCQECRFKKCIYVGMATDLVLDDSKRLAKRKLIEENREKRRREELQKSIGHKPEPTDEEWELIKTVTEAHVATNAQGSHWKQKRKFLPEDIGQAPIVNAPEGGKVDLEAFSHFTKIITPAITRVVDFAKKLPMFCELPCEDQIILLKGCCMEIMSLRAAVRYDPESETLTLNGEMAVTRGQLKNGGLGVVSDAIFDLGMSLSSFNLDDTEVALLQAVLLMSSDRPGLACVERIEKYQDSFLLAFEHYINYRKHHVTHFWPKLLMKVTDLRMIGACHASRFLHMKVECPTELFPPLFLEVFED

On to `NNC(=S)NN`, for which the outcome in [1], in test [2] and in [3] was inactive.

In the case of `CC(C)(c1ccccc1)c1ccc(O)c(C(C)(C)c2ccccc2)c1`, the outcome in test [4], in test [5], in [1] and in test [3] was inactive.

For orientation: AC50 means the midpoint of the concentration-response curve, whichever way the signal moves. Turning to `C=C(C)C(=O)[O][Sn]([CH2]CCC)([CH2]CCC)[CH2]CCC`, the AC50 in test [4] is 68.3 µM (active); in test [5], 7.08 µM (active); in test [2], 0.116 µM (active); in [3], 15.1 µM (active). For the same compound, the outcome in test [1] was inactive.

Turning to `C[C@@H]1C[C@@H]([C@H](O)CC2CC(=O)NC(=O)C2)C(=O)[C@@H](C)C1`, the outcome in [6], in [7], in [9] and in test [10] was inactive. Also, the AC50 in [8] is 7.82 µM (active).

With `CC(C)(OO)c1ccccc1`, the compound was classed as inactive in [5], in test [1], in test [2] and in test [3].
